Bioassay records from PubChem BioAssay.
A selection: hits, their analogues and other compounds. The true share with any hit is near 27%.
sEH inhibitor = soluble epoxide hydrolase inhibitors, primary screen, biochemical, human sEH. Bifunctional epoxide hydrolase 2 (Homo sapiens), P34913. recombinant human sEH enzymatic activity assay. inhibition, % at 2 µM. hit rate 0.34% among 91,000; in the data active = inhibition above about 80%
CYP2C19 activ = human CYP2C19 activators, primary screen, biochemical, luminescence. AID 1025, 2008. recombinant CYP2C19, luciferin-H EGE luminescence; stronger effect = higher value; 0 = fully inhibited enzyme, 1 = untreated enzyme. 96,000 tested, under 10 active. activation factor at 5 µM;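 active = activation factor of at least 2 at 5 µM in the primary screen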;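 note: 0 = wells with 2.5 mM tranylcypromine and 1 = vehicle-only wells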
Target sequence (P33261 whole entry, looked up): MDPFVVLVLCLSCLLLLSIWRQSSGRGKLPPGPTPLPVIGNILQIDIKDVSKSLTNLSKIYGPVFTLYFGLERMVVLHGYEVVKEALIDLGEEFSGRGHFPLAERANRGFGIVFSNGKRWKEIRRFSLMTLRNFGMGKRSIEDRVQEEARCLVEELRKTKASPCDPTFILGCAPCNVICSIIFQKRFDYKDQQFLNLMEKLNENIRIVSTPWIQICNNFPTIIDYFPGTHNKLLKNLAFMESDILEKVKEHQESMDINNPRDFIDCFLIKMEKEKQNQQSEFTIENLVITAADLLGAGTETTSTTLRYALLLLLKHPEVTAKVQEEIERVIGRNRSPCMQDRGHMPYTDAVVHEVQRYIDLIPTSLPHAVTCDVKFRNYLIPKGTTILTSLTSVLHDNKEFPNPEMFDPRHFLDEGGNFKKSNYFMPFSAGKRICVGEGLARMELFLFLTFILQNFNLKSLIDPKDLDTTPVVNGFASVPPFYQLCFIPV
CYP2C9 inh = blockers of cytochrome P450 2C9 activity – biochemical, luminescence, ADME assay, primary screen; P11712; CYP2C9 Supersomes, luciferin-H conversion; inhibition, % at 5 µM; hit rate 20% among 96,000;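 active = blocking of liver enzyme CYP2C9 beyond about 50% at 5 µM, limit read from the data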
CYP2C19 inh = blockers of cytochrome P450 2C19 activity – biochemical, luminescence, ADME assay, primary screen; hit rate 21% among 96,000; CYP2C19 Supersomes, luciferin-H EGE luminescence, 30 min; inhibition, % at 5 µM; AID 778, 2007; P33261;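 active = CYP2C19 inhibition above a set limit at 5 µM in the primary screen, cut at about 50% in these data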;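 note: plate controls were negative control wells for no effect and 2.5 mM tranylcypromine positive control for full effect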
sEH act = soluble epoxide hydrolase activators, primary screen, biochemical, human sEH; Bifunctional epoxide hydrolase 2 (Homo sapiens), P34913; purified human sEH enzymatic activity, activator screen; activation, % at 2 µM; hit rate 0.04% among 91,000; AID 717, 2007; in the data active = activation above about 37%
CYP2C9 activ = human CYP2C9 activators, primary screen, biochemical, luminescence. Cytochrome P450 2C9 (Homo sapiens), P11712. recombinant CYP2C9, luciferin-H conversion; stronger effect = higher value; factor 1 = untreated enzyme, 0 = blocked. activation factor at 5 µM. hit rate 1.4% among 96,000. AID 1024, 2008;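 active = activation factor of 2 or more for CYP2C9 at a 5 µM dose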;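 note: 0 = sulfaphenazole-blocked wells and 1 = vehicle-only wells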
The depositor's hits bear a star; · = not tested or not shown.

SMILES	sEH inhibitor	CYP2C19 activ	CYP2C9 inh	CYP2C19 inh	sEH act	CYP2C9 activ
C=CCn1c(SCC(=O)Nc2ccccc2OC)nnc1-c1ccccn1	-8	·	·	·	6	·
COc1ccccc1CNc1ccc(C(=O)O)cc1	-2	1	-6	-4	4	1.1
CC(/C=C/c1cccs1)=C\C(=O)O	12	1.1	-1	-13	-12	1
O=C(c1ccc2c3c(cccc13)CC2)N1CCOCC1	5	0.7	-112	34	-6	2.1*
CCc1nn(CC(=O)NCCCN2CCc3ccccc3C2)c(=O)c2cc3sccc3n12	-8	1	-8	1	7	1.1
[O-][n+]1onc2c3ccnnc3ccc21	0	1.1	-5	-9	3	1
CCCS(=O)(=O)N1CCCC(C(=O)NCC2CCCO2)C1 (centres undefined)	-4	1	2	1	1	1
NC(=O)SCC(=O)Nc1ccc(Cl)c(Cl)c1	-10	0.5	74*	46	12	0.3
C/C(CCc1ccc2c(c1)OCO2)=N\N=C(/N)SC1CC(=O)N(c2ccc(Cl)cc2)C1=O (centres undefined)	49	0.8	55*	24	-47	0.5
COc1ccccc1-n1nnnc1SCc1cc2c(cc1Br)OCO2	16	0.8	55*	22	-14	0.4
Cc1cc(NC(=O)c2ccco2)ncc1NC(=O)CCc1ccccc1	5	0.8	49	23	-3	0.5
CCC(=O)N(CCc1ccccc1)Cc1cc2cc3c(cc2[nH]c1=O)OCO3	-4	0.9	12	8	2	0.9
Cc1nnc(SCC(=O)N2c3ccccc3Sc3ccccc32)n1N	7	0.8	3	22	-4	1
CCCCn1c(SCC(=O)NCc2ccco2)nc2ccccc2c1=O	1	0.4	52*	65*	-1	0.5
O=C(CSc1nccn1-c1cccc(Cl)c1)Nc1ccc2c(c1)OCCO2	16	0.3	66*	66*	-13	0.3
C/C(N)=C(/C#N)C(=O)CSc1nnnn1-c1ccc(C)cc1	·	0.5	-20	52*	·	1.2
O=C(c1ccc(Br)o1)N(c1ccc(Br)cc1)C1C=CS(=O)(=O)C1 (centres undefined)	8	0.1	59*	86*	-5	0.4
CS(=O)(=O)N(CC(=O)N1CCN(c2ccc(F)cc2)CC1)c1ccc(F)c(Cl)c1	13	0.3	-87	71*	-15	1.9
CC(C)Oc1ccc(CNC(=S)N/N=C/c2cccnc2)cc1	3	0.8	32	18	-3	0.7
Cn1nc(C(F)(F)F)c2cc(NC(=O)OCc3ccc(F)cc3)sc21	5	0.5	-148	52*	-4	2.5*
CCOC(=O)c1c(C2COc3ccccc3O2)csc1NC(=O)c1ccccc1 (centres undefined)	-4	0.8	71*	17	4	0.3
CCc1ccc2c(COn3nnc4ccc(S(=O)(=O)N(C)C)cc43)cc(=O)oc2c1	8	0.7	26	26	-4	0.7
CC(C)C12CN3CC(C(C)C)(CN(C1)C3c1ccccc1O)C2=O (centres undefined)	8	0.1	90*	91*	-8	0.1
COc1ccc(N2C(=O)CCC(C(=O)Nc3cccc(C)n3)C2c2ccc(OC)c(OC)c2)cc1 (centres undefined)	·	0.9	-3	14	·	1
CCCC(=O)Nc1cc(-c2nn(C)c(=O)c3ccccc23)ccc1N1CCCCC1	10	·	·	·	-5	·
SMILES	sEH inhibitor	CYP2C19 activ	CYP2C9 inh	CYP2C19 inh	sEH act	CYP2C9 activ
C=C(C)Cn1c(CCNC(=O)CC)nc2ccccc21	-7	·	·	·	9	·
Cc1ccc(NC(=O)C2(c3ccccc3)CC2(Cl)Cl)cc1C (centres undefined)	-5	0.3	30	74*	2	0.7
Cc1ccc(C(=O)NCc2ccco2)cc1S(=O)(=O)Nc1cccc(Cl)c1	9	0.1	98*	87*	-9	0
CCOc1ccc2nc(NC(=O)C(NS(=O)(=O)c3cccc4nsnc34)C(C)C)sc2c1 (centres undefined)	8	0.3	48	70*	-9	0.5
O=C(Nc1ccccc1)N1CCN(c2ncccn2)CC1	-1	0.2	52*	78*	5	0.5
CCc1ccc(NC(=O)CCn2cccc2)cc1	8	0.3	23	71*	-10	0.8
O=C(COC(=O)c1ccc2c(c1)OCO2)NC1CCS(=O)(=O)C1 (centres undefined)	·	1.1	-12	-9	·	1.1
C=CCn1c(N)c(C(=O)NCc2cccnc2)sc1=S	10	0	78*	96*	-9	0.2
CC(C)c1ccc(NC(=O)c2cccnc2)cc1	56	1	14	0	-57	0.9
Cc1ccc2nc(SCC(=O)Nc3cccc([N+](=O)[O-])c3)[nH]c2c1	-3	0.5	90*	46	6	0.1
CCCNC(=O)c1ccccc1NS(=O)(=O)c1ccc(OC)c(OC)c1	2	·	·	·	-6	·
CCNC(=O)CC1SC(=Nc2cccc(Cl)c2C)N(C)C1=O (centres undefined)	-5	·	·	·	5	·
O=C(CSc1nnc(-c2ccccc2)o1)n1c2c(c3ccccc31)CCCC2	-3	0.8	-19	21	5	1.2
CCOC(=O)c1c(N)c(C#N)cn1-c1ccccc1	-14	0.8	-2	25	14	1
O=C(CSc1ncnc2c1oc1ccccc12)Nc1ccccc1C(F)(F)F	·	0.6	85*	44	·	0.2
O=[N+]([O-])c1cc(-c2cnc3ccccc3n2)ccc1Oc1ccc(F)cc1	3	0.9	32	12	-3	0.7
CCOC(=O)c1sc(NC(=O)C2CCCO2)c(C(=O)OC)c1C (centres undefined)	-4	·	·	·	2	·
CCCn1nnc(NCc2ccc(OCc3cccs3)c(OC)c2)n1	-13	0.5	86*	48	16	0.1
Cn1c(SCc2nc(-c3ccc(Cl)cc3)no2)nnc1-c1cccs1	-15	0.8	16	24	18	0.8
CCc1ccc(C2C(C#N)=C(N)SC(N)=C2C#N)s1	·	0.5	76*	49	·	0.2
c1ccc(Cn2ccc(-c3cnc(-c4ccccc4)s3)n2)cc1	-24	0.1	74*	94*	23	0.3
C=CCC(C=C)S(=O)(=O)c1ccc(C)cc1 (centres undefined)	-5	0.1	14	87*	7	0.9
CN1C(=O)/C(=C\c2ccccc2)Sc2ccc(C(=O)N3CCN(c4ccccn4)CC3)cc21	11	0.3	77*	72*	-11	0.2
Clc1ccccc1-c1nn2c(-c3ccncc3)nnc2s1	-2	0.2	74*	78*	2	0.3
CC1S/C(=C(\C#N)C(N)=O)N(c2ccc(F)cc2)C1=O (centres undefined)	7	1.1	6	-11	-9	0.9
